Experimental findings from ChEMBL document CHEMBL1961873, “Compounds: GSK PKIS; Assays: Nanosyn kinase panel” (2012) are described below.

Assay [1] addresses 5'-AMP-activated protein kinase catalytic subunit alpha-2 (Homo sapiens) (UniProt P54646). Conditions: at 1 µM.
The target of assay [2] is T1, NUAK family SNF1-like kinase 1 (Homo sapiens) (UniProt O60285).
T1 sequence (whole entry): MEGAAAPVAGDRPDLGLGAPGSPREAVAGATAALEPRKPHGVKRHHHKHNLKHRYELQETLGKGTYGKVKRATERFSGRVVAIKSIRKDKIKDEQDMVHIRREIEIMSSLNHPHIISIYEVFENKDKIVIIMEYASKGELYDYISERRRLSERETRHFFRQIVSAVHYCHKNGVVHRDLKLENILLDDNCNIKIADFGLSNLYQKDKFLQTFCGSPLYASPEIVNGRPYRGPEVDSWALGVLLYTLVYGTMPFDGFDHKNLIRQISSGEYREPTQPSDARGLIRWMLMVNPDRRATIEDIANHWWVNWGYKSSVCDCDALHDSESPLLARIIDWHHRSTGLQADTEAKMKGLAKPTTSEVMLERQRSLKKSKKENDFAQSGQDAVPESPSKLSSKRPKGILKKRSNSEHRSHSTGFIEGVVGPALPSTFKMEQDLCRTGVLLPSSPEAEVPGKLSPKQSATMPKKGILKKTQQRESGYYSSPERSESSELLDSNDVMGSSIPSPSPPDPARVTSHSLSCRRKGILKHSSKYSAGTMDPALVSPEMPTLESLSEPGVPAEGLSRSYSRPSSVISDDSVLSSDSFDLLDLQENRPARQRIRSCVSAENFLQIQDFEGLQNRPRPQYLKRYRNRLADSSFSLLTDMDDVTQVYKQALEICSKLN
Conditions: at 0.1 µM.

In assay [3] the target is T1, NUAK family SNF1-like kinase 1 (Homo sapiens). The conditions noted are these: at 1 µM.
Assay [4] deals with T2, Serine/threonine-protein kinase BRSK1 (Homo sapiens) (UniProt Q8TDC3).
T2 sequence (whole entry): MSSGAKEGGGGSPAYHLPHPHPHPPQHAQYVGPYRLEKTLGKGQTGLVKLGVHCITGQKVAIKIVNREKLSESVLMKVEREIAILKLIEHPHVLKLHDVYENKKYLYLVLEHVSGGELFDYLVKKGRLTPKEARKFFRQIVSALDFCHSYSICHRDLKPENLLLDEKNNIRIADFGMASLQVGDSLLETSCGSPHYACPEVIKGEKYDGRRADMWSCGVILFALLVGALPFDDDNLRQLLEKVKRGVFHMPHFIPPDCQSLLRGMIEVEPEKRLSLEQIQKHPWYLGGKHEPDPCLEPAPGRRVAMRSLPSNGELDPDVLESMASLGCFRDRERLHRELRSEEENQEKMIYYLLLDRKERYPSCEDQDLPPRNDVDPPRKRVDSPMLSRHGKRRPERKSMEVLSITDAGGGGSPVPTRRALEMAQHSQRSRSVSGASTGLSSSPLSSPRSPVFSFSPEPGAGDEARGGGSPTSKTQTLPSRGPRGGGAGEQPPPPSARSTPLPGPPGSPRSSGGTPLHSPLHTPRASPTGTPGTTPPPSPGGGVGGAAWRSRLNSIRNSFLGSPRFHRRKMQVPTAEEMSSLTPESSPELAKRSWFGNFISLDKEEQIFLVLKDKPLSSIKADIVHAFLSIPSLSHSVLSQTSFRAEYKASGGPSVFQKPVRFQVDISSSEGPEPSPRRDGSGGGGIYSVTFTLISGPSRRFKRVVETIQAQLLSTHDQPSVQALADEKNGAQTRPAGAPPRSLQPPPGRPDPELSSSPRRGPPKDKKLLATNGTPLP
Conditions: at 0.1 µM.

Assay [5] addresses T2, Serine/threonine-protein kinase BRSK1 (Homo sapiens). Conditions: at 1 µM.
The target of assay [6] is T3, Serine/threonine-protein kinase BRSK2 (Homo sapiens) (UniProt Q8IWQ3).
T3 sequence (whole entry): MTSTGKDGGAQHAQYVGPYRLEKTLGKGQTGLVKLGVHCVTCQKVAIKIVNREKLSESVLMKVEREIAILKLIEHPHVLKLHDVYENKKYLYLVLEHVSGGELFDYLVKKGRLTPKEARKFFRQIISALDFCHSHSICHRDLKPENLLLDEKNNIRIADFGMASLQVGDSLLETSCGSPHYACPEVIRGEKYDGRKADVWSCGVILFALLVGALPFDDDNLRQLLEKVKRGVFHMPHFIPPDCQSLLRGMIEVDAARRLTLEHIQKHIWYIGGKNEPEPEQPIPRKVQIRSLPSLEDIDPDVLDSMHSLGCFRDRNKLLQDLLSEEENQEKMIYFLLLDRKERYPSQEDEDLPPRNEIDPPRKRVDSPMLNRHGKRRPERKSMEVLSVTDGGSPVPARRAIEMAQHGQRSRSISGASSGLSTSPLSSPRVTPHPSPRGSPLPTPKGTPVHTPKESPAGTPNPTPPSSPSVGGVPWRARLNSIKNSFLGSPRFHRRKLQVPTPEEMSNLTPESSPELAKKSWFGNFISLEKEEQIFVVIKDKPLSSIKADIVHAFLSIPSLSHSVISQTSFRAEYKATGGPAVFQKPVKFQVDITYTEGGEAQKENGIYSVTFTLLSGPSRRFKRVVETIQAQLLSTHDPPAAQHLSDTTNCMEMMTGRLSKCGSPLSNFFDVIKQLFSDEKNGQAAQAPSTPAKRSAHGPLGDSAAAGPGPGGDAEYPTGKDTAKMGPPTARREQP
The conditions noted are these: at 0.1 µM.

In assay [7] the target is T3, Serine/threonine-protein kinase BRSK2 (Homo sapiens). The conditions noted are these: at 1 µM.
Assay [8] has as its target Calcium/calmodulin-dependent protein kinase type 1D (Homo sapiens) (UniProt Q8IU85). Conditions: at 0.1 µM.
For assay [9] the target is unchanged. The conditions noted are these: at 1 µM.
For assay [10], the target named is Calcium/calmodulin-dependent protein kinase type II subunit alpha (Homo sapiens) (UniProt Q9UQM7). Conditions: at 0.1 µM.
For assay [11] the target is unchanged. The conditions noted are these: at 1 µM.
The target of assay [12] is Calcium/calmodulin-dependent protein kinase type II subunit delta (Homo sapiens) (UniProt Q13557). Conditions: at 0.1 µM.
For assay [13] the target is unchanged. The conditions noted are these: at 1 µM.
Assay [14] addresses T4, Calcium/calmodulin-dependent protein kinase type IV (Homo sapiens) (UniProt Q16566).
T4 sequence (whole entry): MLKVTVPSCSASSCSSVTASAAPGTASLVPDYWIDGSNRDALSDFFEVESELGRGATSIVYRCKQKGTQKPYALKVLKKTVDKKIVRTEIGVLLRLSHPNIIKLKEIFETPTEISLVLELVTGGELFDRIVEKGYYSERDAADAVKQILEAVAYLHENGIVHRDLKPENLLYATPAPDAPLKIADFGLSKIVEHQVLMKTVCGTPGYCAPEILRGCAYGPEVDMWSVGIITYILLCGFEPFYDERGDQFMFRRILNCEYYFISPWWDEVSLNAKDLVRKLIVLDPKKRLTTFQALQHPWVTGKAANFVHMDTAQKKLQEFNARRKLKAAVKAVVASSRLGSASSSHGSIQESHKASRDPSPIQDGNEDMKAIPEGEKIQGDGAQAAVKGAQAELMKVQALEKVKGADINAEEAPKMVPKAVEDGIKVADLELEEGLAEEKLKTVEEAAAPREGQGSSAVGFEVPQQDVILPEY
The conditions noted are these: at 0.1 µM.

For assay [15], the target named is T4, Calcium/calmodulin-dependent protein kinase type IV (Homo sapiens). The conditions noted are these: at 1 µM.
Assay [16] addresses T5, Serine/threonine-protein kinase Chk1 (Homo sapiens) (UniProt O14757).
T5 sequence (whole entry): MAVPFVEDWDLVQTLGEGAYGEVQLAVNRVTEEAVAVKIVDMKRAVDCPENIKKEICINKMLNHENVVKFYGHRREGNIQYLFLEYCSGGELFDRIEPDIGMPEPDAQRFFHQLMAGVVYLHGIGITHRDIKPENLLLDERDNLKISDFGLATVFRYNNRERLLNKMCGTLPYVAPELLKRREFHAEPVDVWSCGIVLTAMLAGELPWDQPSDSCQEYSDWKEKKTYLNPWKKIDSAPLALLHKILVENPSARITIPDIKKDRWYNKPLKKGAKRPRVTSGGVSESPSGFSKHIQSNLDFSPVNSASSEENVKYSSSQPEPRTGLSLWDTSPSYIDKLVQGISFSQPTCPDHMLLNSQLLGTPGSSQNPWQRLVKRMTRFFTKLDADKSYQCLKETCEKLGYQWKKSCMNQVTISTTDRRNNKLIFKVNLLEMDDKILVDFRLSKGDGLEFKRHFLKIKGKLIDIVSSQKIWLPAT
Conditions: at 0.1 µM.

The target in assay [17] is T5, Serine/threonine-protein kinase Chk1 (Homo sapiens). The conditions noted are these: at 1 µM.
Assay [18] has as its target Serine/threonine-protein kinase Chk2 (Homo sapiens) (UniProt O96017). Conditions: at 0.1 µM.
The target is the same in assay [19]. The conditions noted are these: at 1 µM.
Assay [20] concerns the target Death-associated protein kinase 1 (Homo sapiens) (UniProt P53355). Conditions: at 0.1 µM.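 Note: reported figure is the mean inhibition of DAPK1.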

The structures appear in SMILES notation.

Chain of Calcium/calmodulin-dependent protein kinase type 1D (Homo sapiens) (Q8IU85 whole entry, looked up): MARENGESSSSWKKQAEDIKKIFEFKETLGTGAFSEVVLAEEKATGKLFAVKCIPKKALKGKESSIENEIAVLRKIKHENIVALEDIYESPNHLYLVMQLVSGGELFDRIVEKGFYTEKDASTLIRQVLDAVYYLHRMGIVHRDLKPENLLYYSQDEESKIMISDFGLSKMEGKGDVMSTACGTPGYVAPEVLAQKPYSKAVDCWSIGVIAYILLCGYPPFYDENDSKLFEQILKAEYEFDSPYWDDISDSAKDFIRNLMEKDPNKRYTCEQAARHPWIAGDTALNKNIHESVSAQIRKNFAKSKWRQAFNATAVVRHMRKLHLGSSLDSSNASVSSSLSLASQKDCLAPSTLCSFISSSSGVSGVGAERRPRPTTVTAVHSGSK
Chain of Calcium/calmodulin-dependent protein kinase type II subunit delta (Homo sapiens) (Q13557 whole entry): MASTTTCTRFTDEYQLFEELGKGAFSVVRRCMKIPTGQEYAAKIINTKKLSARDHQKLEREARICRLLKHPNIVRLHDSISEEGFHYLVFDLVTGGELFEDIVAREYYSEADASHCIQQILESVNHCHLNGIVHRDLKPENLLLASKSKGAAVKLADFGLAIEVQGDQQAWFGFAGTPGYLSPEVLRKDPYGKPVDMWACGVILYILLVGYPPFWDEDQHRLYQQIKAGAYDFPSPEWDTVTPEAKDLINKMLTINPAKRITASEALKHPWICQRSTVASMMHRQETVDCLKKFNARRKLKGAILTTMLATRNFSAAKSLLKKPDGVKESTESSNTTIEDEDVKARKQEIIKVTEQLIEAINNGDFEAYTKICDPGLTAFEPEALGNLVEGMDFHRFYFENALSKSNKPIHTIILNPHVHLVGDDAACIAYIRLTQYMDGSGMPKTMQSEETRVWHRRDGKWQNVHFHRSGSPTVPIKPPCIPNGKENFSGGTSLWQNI
Chain of Serine/threonine-protein kinase Chk2 (Homo sapiens) (O96017 whole entry): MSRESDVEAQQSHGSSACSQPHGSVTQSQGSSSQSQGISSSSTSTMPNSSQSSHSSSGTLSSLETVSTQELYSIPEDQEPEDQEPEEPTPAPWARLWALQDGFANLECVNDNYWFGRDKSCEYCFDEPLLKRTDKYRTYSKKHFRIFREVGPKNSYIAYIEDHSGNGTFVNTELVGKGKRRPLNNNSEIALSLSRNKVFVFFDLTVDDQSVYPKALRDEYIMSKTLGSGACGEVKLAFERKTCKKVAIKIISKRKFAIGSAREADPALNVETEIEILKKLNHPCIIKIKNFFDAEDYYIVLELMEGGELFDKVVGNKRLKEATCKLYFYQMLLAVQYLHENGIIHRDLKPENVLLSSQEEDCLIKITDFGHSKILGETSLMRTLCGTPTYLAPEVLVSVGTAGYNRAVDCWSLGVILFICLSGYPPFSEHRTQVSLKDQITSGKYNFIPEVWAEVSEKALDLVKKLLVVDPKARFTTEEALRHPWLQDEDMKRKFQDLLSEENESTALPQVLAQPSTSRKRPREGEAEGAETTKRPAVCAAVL
Chain of Death-associated protein kinase 1 (Homo sapiens) (P53355 whole entry, looked up): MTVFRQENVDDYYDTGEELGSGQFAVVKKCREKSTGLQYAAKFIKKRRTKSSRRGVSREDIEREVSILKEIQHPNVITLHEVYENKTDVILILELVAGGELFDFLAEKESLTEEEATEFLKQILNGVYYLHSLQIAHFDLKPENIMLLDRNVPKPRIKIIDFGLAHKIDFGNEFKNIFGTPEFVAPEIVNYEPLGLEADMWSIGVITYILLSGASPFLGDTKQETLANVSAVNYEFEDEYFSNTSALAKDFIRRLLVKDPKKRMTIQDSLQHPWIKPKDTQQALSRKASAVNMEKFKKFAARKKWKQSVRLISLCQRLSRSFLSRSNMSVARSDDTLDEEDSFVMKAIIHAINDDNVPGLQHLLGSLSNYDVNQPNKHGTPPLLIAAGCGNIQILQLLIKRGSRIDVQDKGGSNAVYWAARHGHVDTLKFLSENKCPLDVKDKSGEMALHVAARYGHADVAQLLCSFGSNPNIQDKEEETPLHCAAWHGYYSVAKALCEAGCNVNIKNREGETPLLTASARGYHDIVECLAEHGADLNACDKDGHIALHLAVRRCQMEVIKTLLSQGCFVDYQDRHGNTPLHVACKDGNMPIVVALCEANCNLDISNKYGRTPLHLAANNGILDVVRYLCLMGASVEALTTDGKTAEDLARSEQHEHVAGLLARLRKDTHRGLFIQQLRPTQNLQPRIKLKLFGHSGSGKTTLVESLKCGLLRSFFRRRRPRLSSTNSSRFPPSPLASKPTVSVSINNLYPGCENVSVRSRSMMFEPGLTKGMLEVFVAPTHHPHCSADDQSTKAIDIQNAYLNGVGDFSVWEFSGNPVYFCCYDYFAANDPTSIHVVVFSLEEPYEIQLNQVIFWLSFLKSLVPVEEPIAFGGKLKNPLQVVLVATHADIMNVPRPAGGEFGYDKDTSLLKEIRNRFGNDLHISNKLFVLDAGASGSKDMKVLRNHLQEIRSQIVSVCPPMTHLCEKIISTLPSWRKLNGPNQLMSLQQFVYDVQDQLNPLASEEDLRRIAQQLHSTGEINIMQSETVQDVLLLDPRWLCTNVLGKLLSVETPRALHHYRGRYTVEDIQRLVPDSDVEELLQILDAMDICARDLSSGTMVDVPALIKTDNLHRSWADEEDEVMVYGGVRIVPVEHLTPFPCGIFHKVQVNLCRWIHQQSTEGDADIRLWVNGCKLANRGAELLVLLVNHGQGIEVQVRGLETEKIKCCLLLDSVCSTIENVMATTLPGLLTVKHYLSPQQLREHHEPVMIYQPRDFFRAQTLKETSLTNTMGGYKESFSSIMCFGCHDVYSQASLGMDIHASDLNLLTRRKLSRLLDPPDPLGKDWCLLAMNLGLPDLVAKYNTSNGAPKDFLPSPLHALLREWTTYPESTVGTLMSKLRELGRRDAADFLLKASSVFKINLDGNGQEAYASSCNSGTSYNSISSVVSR
Chain of 5'-AMP-activated protein kinase catalytic subunit alpha-2 (Homo sapiens) (P54646 whole entry, looked up): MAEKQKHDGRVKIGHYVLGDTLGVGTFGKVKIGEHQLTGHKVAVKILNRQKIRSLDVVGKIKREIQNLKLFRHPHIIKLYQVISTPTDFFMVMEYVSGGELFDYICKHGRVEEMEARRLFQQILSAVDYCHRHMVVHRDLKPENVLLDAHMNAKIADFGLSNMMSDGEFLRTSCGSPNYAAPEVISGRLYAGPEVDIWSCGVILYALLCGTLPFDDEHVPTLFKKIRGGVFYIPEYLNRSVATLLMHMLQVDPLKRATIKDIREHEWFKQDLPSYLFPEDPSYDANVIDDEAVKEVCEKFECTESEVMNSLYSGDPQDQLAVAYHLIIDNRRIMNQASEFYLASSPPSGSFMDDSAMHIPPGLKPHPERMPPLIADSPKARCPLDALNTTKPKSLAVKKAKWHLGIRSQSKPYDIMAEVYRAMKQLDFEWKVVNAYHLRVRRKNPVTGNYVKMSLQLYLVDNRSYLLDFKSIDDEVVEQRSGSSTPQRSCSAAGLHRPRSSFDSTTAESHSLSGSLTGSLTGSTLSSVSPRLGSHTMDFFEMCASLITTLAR
Chain of Calcium/calmodulin-dependent protein kinase type II subunit alpha (Homo sapiens) (Q9UQM7 whole entry): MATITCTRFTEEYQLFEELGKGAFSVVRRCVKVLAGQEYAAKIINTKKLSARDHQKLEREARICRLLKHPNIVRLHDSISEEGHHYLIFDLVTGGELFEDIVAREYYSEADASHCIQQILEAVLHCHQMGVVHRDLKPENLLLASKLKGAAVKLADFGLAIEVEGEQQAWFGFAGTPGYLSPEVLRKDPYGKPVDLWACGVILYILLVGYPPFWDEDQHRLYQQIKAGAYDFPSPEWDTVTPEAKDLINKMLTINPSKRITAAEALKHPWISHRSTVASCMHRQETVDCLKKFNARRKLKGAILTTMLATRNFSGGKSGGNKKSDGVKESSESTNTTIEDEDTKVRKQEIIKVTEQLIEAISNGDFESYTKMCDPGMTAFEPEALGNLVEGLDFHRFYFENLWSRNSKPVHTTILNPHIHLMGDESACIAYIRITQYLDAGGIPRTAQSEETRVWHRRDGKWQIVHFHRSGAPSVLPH

In the case of `CS(=O)(=O)CCNCc1cc(-c2cc3c(Nc4ccc(OCc5cccc(F)c5)c(Cl)c4)ncnc3s2)cs1`, the inhibition was 3.11% in assay [1]; -0.49% in assay [2]; 3.79% in assay [3]; 1.37% in assay [4]; -0.77% in assay [5]; 0.67% in assay [6]. Also, the inhibition amounted to 4.02% in assay [7]; 0.48% in assay [8]; 2.27% in assay [9]; 3.07% in [10]; 3.15% in assay [11]; 4.55% in assay [12]. The inhibition is 7.4% in assay [13]; -2.05% in assay [14]; 2.64% in [15]; 1.14% in assay [16]; 4.23% in assay [17]; 4.96% in [18]. For the same compound, the inhibition in assay [19] stood at 11.2%; in assay [20], 2.74%.
As for `c1ccc(-c2n[nH]cc2-c2ccnc(-c3ccc(OCCN4CCOCC4)cc3)c2)nc1`, the inhibition in assay [1] stood at 4.37%; in assay [2], 5.95%; in assay [3] it was 7.16%; in [4], 8.84%; in assay [5] it was 6.57%; in assay [6], 6.13%. For the same compound, the inhibition in [7] is 4.06%; in assay [8], 2.06%; in assay [9] it was 3.63%; in [10], -0.64%; in assay [11], 0.85%; in assay [12] it was -1.29%. The inhibition in [13] was -0.13%; in [14], -0.9%; in [15], 0.4%; in assay [16], 1.01%; in [17], -1.98%; in [18] it was 3.21%. Moreover, the inhibition in [19] worked out at 2.24%; in [20], 1%.
Consider `Fc1ccc(-c2ncn(CCCN3CCOCC3)c2-c2ccncc2)cc1`, for which the inhibition came to 2.58% in [1]; 0.22% in assay [2]; 3.87% in assay [3]; 1.09% in assay [4]; 1.49% in assay [5]; 1.32% in [6]. In addition, the inhibition in assay [7] is -0.21%; in assay [8] it was 1.77%; in [9] it was 1.54%; in assay [10], 0.57%; in assay [11], 1.91%; in assay [12], 1.48%. Further, the inhibition in assay [13] is 2.85%; in [14] it was 1.75%; in [15] it was 2.08%; in [16], 2.08%; in [17] it was -1.19%; in assay [18], -0.55%. Also, the values for the inhibition in [19] and in [20] were -1.12% and 0.52%, respectively.
For the compound `O=C1Nc2ccccc2/C1=C/Nc1ccc(-n2cncn2)cc1`, the inhibition in [1] was determined as 15.5%; in assay [2], 8.76%; in [3], 38.7%; in [4], 2.17%; in assay [5], 17.2%; in assay [6], 4.08%. Further, the inhibition in assay [7] is 26.3%; in assay [8], 0.18%; in [9] it was 0.98%; in [10], 3.66%; in assay [11], 4.05%; in assay [12], 2.3%. In addition, the inhibition in assay [13] is 6.83%; in [14], -0.87%; in assay [15] it was -2.92%; in assay [16], 1.77%; in assay [17], 13.5%; in assay [18], 3.98%. In addition, the inhibition in assay [19] stood at 14.9%; in assay [20], 5.75%.
